Measured values taken from PubChem BioAssay AID493191 (Broad Institute, 2011).
Hit rate of the full screen: of about 1,300 compounds, about 330 (25%) were called active. A selection follows. Results with a measured potency or affinity are listed apart. Values without a mark were called inactive. How the calls were made is not given here.

Assay: MALME3 melanoma cell viability loss, dose response, orthogonal assay for MITF inhibitor project, CellTiter-Glo, cherry-picked (AID 493191)
Settings: CellTiter-Glo luminescence, 24 h; series mostly up to 35 µM; activity change, negative = inhibition: at the top concentration
In the case of `CC(=NNc1nc2ccccc2o1)c1cc2ccccc2cn1`, the “activity change, negative = inhibition” value is reported as -27.3%. With `NCCCNc1nc(N)c([N+](=O)[O-])c(NC2CCCCC2)n1` the “activity change, negative = inhibition” value was -4.7%. For `CC(=O)c1ccc(N/C=C/C(=O)c2ccc(Br)cc2)cc1`, the “activity change, negative = inhibition” value was -9.49%. With `COc1ccc(NC(=O)c2scc(S(=O)(=O)C(C)C)c2N)cc1` the “activity change, negative = inhibition” value was 2.91%. In the case of `C/C(=N\NC(=O)C(c1ccccc1)c1ccccc1)c1ccccn1`, the “activity change, negative = inhibition” value is reported as -16.6%. With `CCOC(=O)C1(Cc2ccccc2)CCCN(CCCn2cccn2)C1` (stereo not drawn) the “activity change, negative = inhibition” value was -1.46%. With `Cc1csc(N/N=C/c2ccc([N+](=O)[O-])cc2)n1` the “activity change, negative = inhibition” value was -4.58%. In the case of `CN(C)S(=O)(=O)c1ccc(-c2csc(N/N=C/c3ccco3)n2)cc1`, the “activity change, negative = inhibition” value is reported as -18%. In the case of `COC(=O)c1ccc(/C=C(\C#N)C(=O)NC(C)c2ccccc2)cc1` (stereo not drawn), the “activity change, negative = inhibition” value is reported as -44.5%. In the case of `COc1ccc(/C=C2\SC(=O)N(CCCC(=O)Nc3cc(Cl)ccc3C(=O)O)C2=O)cc1`, the “activity change, negative = inhibition” value is reported as 2.02%. For `c1cc(CSc2nnc(-c3ccc4c(c3)OCO4)o2)ccn1`, the “activity change, negative = inhibition” value was -39.7%. With `COc1ccc2c(C)nc(Nc3nc(-c4ccccc4)cc(=O)[nH]3)nc2c1` the “activity change, negative = inhibition” value was -29.7%. In the case of `O=C(Nc1cc2c(cc1Cl)OCCO2)c1ccco1`, the “activity change, negative = inhibition” value is reported as 2.69%. In the case of `Nc1nnnn1/N=C/C(Br)=C/c1ccccc1`, the “activity change, negative = inhibition” value is reported as -24.4%. In the case of `Cc1cc(C)nc(S/C=C/C(=O)c2ccccc2F)n1`, the “activity change, negative = inhibition” value is reported as -27.5%. With `Cn1nc([N+](=O)[O-])nc1S(C)(=O)=O` the “activity change, negative = inhibition” value was -9.21%. In the case of `CN(C)c1ccc(CNc2ccccn2)cc1`, the “activity change, negative = inhibition” value is reported as -1.21%. For `COC(=O)c1ccc(/C=N/Nc2nc(C)c(C)s2)cc1`, the “activity change, negative = inhibition” value was -12.1%. In the case of `O=C(CCNc1ccccc1)c1ccc2c(c1)OCO2`, the “activity change, negative = inhibition” value is reported as 7.65%. For `CC1=NOC(=O)/C1=C\c1ccc(-c2cccc(Cl)c2)o1`, the “activity change, negative = inhibition” value was -12.7%. In the case of `Cc1c(C(=O)N(CCO)Cc2ccccc2)oc2c(F)cccc12`, the “activity change, negative = inhibition” value is reported as -4.4%. In the case of `COc1ccc(NC(=O)C2COc3ccccc3O2)cc1` (stereo not drawn), the “activity change, negative = inhibition” value is reported as 4.91%. With `COc1cc2ccccc2cc1C(=O)Nc1ccc(N2CCN(C)CC2)cc1` the “activity change, negative = inhibition” value was -5.36%. In the case of `CCC1CCCCN1CCCNC(=O)c1cn(CC)c2ccc(S(=O)(=O)N(C)C3CCCCC3)cc2c1=O` (stereo not drawn), the “activity change, negative = inhibition” value is reported as 3.17%. For `O=C(O)CSCC(=O)Nc1ccc(C2CCCCC2)cc1`, the “activity change, negative = inhibition” value was -15.5%. For `CC(C)OC(=O)CSc1nc2cc3c(cc2cc1C#N)OCO3`, the “activity change, negative = inhibition” value was -0.146%. In the case of `Cc1nn(-c2ccccc2Cl)c(Cl)c1/C=N/Nc1cccc(C(=O)O)c1`, the “activity change, negative = inhibition” value is reported as -4.55%. In the case of `N#Cc1cc2c(nc1SC1CC(=O)N(c3ccccc3)C1=O)CCC2` (stereo not drawn), the “activity change, negative = inhibition” value is reported as -6.38%. For `CCSc1ccccc1C(=O)n1nnc2ccccc21`, the “activity change, negative = inhibition” value was -31.2%. With `COc1ccc(/C=C/c2cc(C(F)(F)F)on2)cc1` the “activity change, negative = inhibition” value was 6.62%. In the case of `Cc1[nH]nc(Nc2ccc(Br)cc2)c1[N+](=O)[O-]`, the “activity change, negative = inhibition” value is reported as -14.8%. In the case of `CCCCNC(=O)Nc1ccc(C2SCCS2)cc1`, the “activity change, negative = inhibition” value is reported as -0.988%. For `COc1ccc(COC(=O)c2cc([N+](=O)[O-])ccc2N2CCOCC2)cc1F`, the “activity change, negative = inhibition” value was 11.2%. With `Cc1ccccc1-n1ncc2c([N+](=O)[O-])cc([N+](=O)[O-])cc21` the “activity change, negative = inhibition” value was -38.6%. For `CCN1CCc2c(sc(NC(=O)c3ccc(S(=O)(=O)N4CCCC4)cc3)c2C(=O)NC)C1`, the “activity change, negative = inhibition” value was 0.364%. With `COc1ccc2nc(C)cc(SCC(=O)N/N=C/c3ccc(O)cc3O)c2c1` the “activity change, negative = inhibition” value was -15.7%. With `COc1ccc(-c2nc(-c3ccncc3)no2)cc1OC` the “activity change, negative = inhibition” value was -2.17%. In the case of `COc1ccc(-c2cc(-c3ccccc3O)[nH]n2)cc1OC`, the “activity change, negative = inhibition” value is reported as 14.5%. With `COc1ccc(/C=N/Nc2ccccn2)cc1OC` the “activity change, negative = inhibition” value was 7.25%. In the case of `O=C(Nc1nc2cc3c(cc2s1)OCO3)C1=COCCO1`, the “activity change, negative = inhibition” value is reported as -28.5%. For `O=C(CCC(=O)c1ccc[nH]1)c1ccc(Cl)cc1`, the “activity change, negative = inhibition” value was -1.41%. In the case of `Cc1c(C#N)c(NC(=O)CCl)n(Cc2ccc(F)cc2)c1C`, the “activity change, negative = inhibition” value is reported as -31.5%. In the case of `C=CCn1c(C)cc(C(=O)Cn2ncc(Cl)c(Cl)c2=O)c1C`, the “activity change, negative = inhibition” value is reported as -34.7%. For `Nc1nc2n[nH]nc2c(=O)[nH]1`, the “activity change, negative = inhibition” value was -21.7%. With `CC(C)c1ccc(/C=C2\SC(=S)N(CCC(=O)N3CCCCC3CCO)C2=O)cc1` (stereo not drawn) the “activity change, negative = inhibition” value was 9.88%. For `CSc1nc(N)n2nc(-c3ccccc3)cc2n1`, the “activity change, negative = inhibition” value was -24.9%. In the case of `O=C(Nc1ccc2c(c1)OCCO2)c1ccoc1`, the “activity change, negative = inhibition” value is reported as -8.78%. For `Cc1ccc(-c2noc(-c3ccno3)n2)cc1`, the “activity change, negative = inhibition” value was -24.2%. For `CC(=C/c1ccco1)/C=N/N1CCN(c2ccccc2)CC1`, the “activity change, negative = inhibition” value was -19.4%. In the case of `COc1ccc2nc(C)cc(NCc3cccc(C(F)(F)F)c3)c2c1`, the “activity change, negative = inhibition” value is reported as -2.53%. In the case of `COC(=O)C1=C(CN2CCCc3ccccc32)NC(=O)NC1c1ccc(F)cc1` (stereo not drawn), the “activity change, negative = inhibition” value is reported as -1.92%. For `O=[N+]([O-])c1cccc(/C=N/Nc2ncc(Br)cn2)c1`, the “activity change, negative = inhibition” value was 6.28%. In the case of `O=C(CSCC(=O)Nc1ccccc1)N/N=C/c1c(O)ccc2ccccc12`, the “activity change, negative = inhibition” value is reported as -12.1%. For `O=C(CNc1ccc2ccccc2c1)N/N=C/c1ccc([N+](=O)[O-])o1`, the “activity change, negative = inhibition” value was -35.4%. For `Cc1cc2oc(=O)cc(C)c2cc1NC(=O)CCC(=O)O`, the “activity change, negative = inhibition” value was -2.92%. In the case of `C=CCSC(=S)NC1CCS(=O)(=O)C1` (stereo not drawn), the “activity change, negative = inhibition” value is reported as -29.3%. For `CCOC(=O)COc1ccc2ccccc2c1/C=C/[N+](=O)[O-]`, the “activity change, negative = inhibition” value was -18.2%. In the case of `N/C(CS(=O)(=O)c1ccccn1)=N\OC(=O)c1ccccc1Cl`, the “activity change, negative = inhibition” value is reported as -2.74%. With `O=C(O)/C=C/C(=O)c1ccc2c(c1)CCc1ccccc1-2` the “activity change, negative = inhibition” value was -35.3%. With `C=CCN1C(=O)S/C(=C\c2ccc(N3CCOCC3)cc2C)C1=O` the “activity change, negative = inhibition” value was -19.1%. For `CC(=O)Nc1cccc(-c2nnc(-c3ccccc3)o2)c1`, the “activity change, negative = inhibition” value was -3.6%. In the case of `CC(=O)Nc1ccc(-c2nc3ccccc3o2)cc1`, the “activity change, negative = inhibition” value is reported as 7.41%. For `COc1cccc(/C=N/NC(=O)CN2CC(c3ccccc3)CC2=O)c1OC` (stereo not drawn), the “activity change, negative = inhibition” value was 3.58%. With `c1ccc(Cc2cc(-c3ccccc3)on2)cc1` the “activity change, negative = inhibition” value was 5.16%. For `Cc1ccc(C(=O)Nc2cnc3ccccc3c2)cc1`, the “activity change, negative = inhibition” value was -11.4%. With `COc1ccc(NC(=O)NC(=O)c2ccccc2)cc1` the “activity change, negative = inhibition” value was 10.3%. For `O=C(Nc1ccc(Cl)cc1)Nc1cccc(C(=O)O)c1`, the “activity change, negative = inhibition” value was -1.06%. In the case of `Cc1ccc(NC(=O)c2ccccc2)cc1`, the “activity change, negative = inhibition” value is reported as 5.52%. For `CCN(CC)CCNC(=O)c1ccc(NC(=O)c2cccc(S(=O)(=O)N3c4ccccc4CC3C)c2)cc1` (stereo not drawn), the “activity change, negative = inhibition” value was -17.4%. For `Cc1ccc(NC(=O)c2cc(-c3cccs3)on2)cc1`, the “activity change, negative = inhibition” value was 4.72%. With `O=[N+]([O-])/C=C\c1ccc(N2CCCC2)c(F)c1` the “activity change, negative = inhibition” value was -33.7%. In the case of `CN(C)c1ccc(C2=NOC(CN3C(=O)c4ccccc4S3(=O)=O)C2)cc1` (stereo not drawn), the “activity change, negative = inhibition” value is reported as -4.73%. With `CCC(=O)Nc1cc(C(=O)OCC(=O)c2ccccc2Cl)ccc1C` the “activity change, negative = inhibition” value was 1.33%. In the case of `Cn1cccc1C(=O)NC(=O)COC(=O)c1ccc(S(C)(=O)=O)c([N+](=O)[O-])c1`, the “activity change, negative = inhibition” value is reported as -11.1%. In the case of `O=C(NCCNc1ccccc1[N+](=O)[O-])c1cc(F)c(F)cc1Cl`, the “activity change, negative = inhibition” value is reported as -1.12%. For `CN(CCC#N)C(=O)COC(=O)c1ccccc1C(=O)c1ccc(Cl)c([N+](=O)[O-])c1`, the “activity change, negative = inhibition” value was -28.2%. In the case of `O=C(COC(=O)c1ccc(F)c([N+](=O)[O-])c1)NC(=O)NCc1ccccc1`, the “activity change, negative = inhibition” value is reported as -8.85%. For `O=C(NC1CC1)C1CCN(S(=O)(=O)c2ccc(Cl)c([N+](=O)[O-])c2)CC1`, the “activity change, negative = inhibition” value was -35.8%.
